Reference: the supplement of paper PMC9433436
± gives the standard deviation of the averaged measurements. Over roughly 4,100 sequences, “relative kcat/Km (krel) vs genomic leader AAAGAU” has its median near 1.7; the highest 2% begin near 6.5. What follows is part of a selection rich in the highest values, with near analogues and random picks from the rest.

Molecular target: T1, E. coli RNase P holoenzyme (M1 P RNA + rnpA protein) (UniProt P0A7Y8)
T1 sequence: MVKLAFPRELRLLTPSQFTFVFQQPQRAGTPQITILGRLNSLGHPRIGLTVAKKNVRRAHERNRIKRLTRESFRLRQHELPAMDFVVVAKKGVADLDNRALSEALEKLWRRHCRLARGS
Test: relative kcat/Km (krel) vs genomic leader AAAGAU (relative (reference leader = 1)); higher = faster RNase P cleavage
Protocol: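 HTS-Kin: a pool of ptRNA-Met (21C construct) with all 4096 combinations of 5' leader nucleotides N(-6) to N(-1) was processed in vitro by E. coli RNase P (P RNA + rnpA/C5 protein) under multiple-turnover conditions at 37 C, pH 8, 17.5 mM MgCl2. Residual substrate was Illumina-sequenced at several fractions reacted, and relative kcat/Km (krel) was computed by internal competition kinetics, calibrated to the genomic leader (AAAGAU = 1). The listed hexamer is the varied N(-6)..N(-1) leader (DNA letters), and it sits between a fixed 5' stem-loop flank (GCAUGCACGAAAGUGCGUGCUAUGAA) and the mature tRNA-Met starting GGCUACGUAGCUCAGUUGG. Two technical replicates are averaged.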

[1] = fraction of substrate reacted: ~9-10% (9.79% repeat 1, 9.1% repeat 2)
[2] = fraction of substrate reacted: ~13-16% (15.68% repeat 1, 13.17% repeat 2)
[3] = fraction of substrate reacted: ~26-29% (28.66% repeat 1, 26.4% repeat 2)

| Sequence | relative kcat/Km [1] | relative kcat/Km [2] | relative kcat/Km [3] |
| --- | --- | --- | --- |
| CTCCCC | 2.43 ± 0.053 | 3.34 ± 1 | 4.73 ± 2.2 |
| TGGAGT |  |  | 1.17 ± 1.1 |
| ATATAG | 2.16 ± 1.9 | 1.77 ± 0.48 | 3.88 ± 1.4 |
| TTCAGC | 5.19 ± 1.6 | 6.48 ± 1.2 | 9.03 ± 3.9 |
| CAGTGA | 1.48 ± 0.7 | 2.14 ± 0.58 | 3.05 ± 0.86 |
| TACAAG | 1.6 ± 0.23 | 2.38 ± 0.42 | 4.49 ± 1.9 |
| TACTCT | 3.83 ± 0.27 | 4.7 ± 0.86 | 7.13 ± 3.3 |
| GTTTAG |  | 1.86 ± 0.39 | 3.84 ± 1.2 |
| TAAGGC | 1.46 ± 0.72 |  | 2.44 ± 2.2 |
| TTCTAC | 5.32 ± 1.5 | 7.7 ± 1.3 | 10.6 ± 4.4 |
| TCCCGA | 3.95 ± 1.4 | 4.81 ± 0.41 | 7.64 ± 2.3 |
| TCGCAT | 2.12 ± 0.11 | 3.11 ± 0.57 | 5.13 ± 2.3 |
| CCAACC |  | 1.11 ± 0.49 | 1.3 ± 0.39 |
| CTTTAT | 4.88 ± 2 | 5.78 ± 0.63 | 8.16 ± 3.3 |
| TGCTTC | 2.79 ± 0.96 | 2.83 ± 0.76 | 3.73 ± 1.2 |
| TACCAC | 3.48 ± 1.4 | 4.03 ± 1.6 | 6.63 ± 2.9 |
| TTCTCC | 5.23 ± 2.1 | 6.12 ± 0.67 | 8.25 ± 3 |
| GTATGG |  | 0.253 ± 0.21 | 1.01 ± 0.7 |
| AACTTC | 3.37 ± 1.2 | 3.49 ± 0.17 | 4.33 ± 1.5 |
| GATTAA | 3.21 ± 0.97 | 3.86 ± 0.81 | 5.57 ± 2.6 |
| TTCAGA | 5.95 ± 2.5 | 6.69 ± 1.9 | 10.5 ± 4.5 |
| CAGAGT |  |  | 0.537 ± 0.3 |
| AACTAG | 3.36 ± 2.5 | 2.8 ± 0.61 | 3.95 ± 1.3 |
| CATCCC | 2.17 ± 1.8 | 2.06 ± 1.1 | 1.96 ± 0.22 |
| GCGTCC | 1.32 ± 0.099 | 1.73 ± 0.52 | 2.64 ± 0.41 |

| Sequence | relative kcat/Km [1] | relative kcat/Km [2] | relative kcat/Km [3] |
| --- | --- | --- | --- |
| ATCAAT | 3.19 ± 0.91 | 4.2 ± 0.86 | 6.65 ± 3.1 |
| TAGGTG |  |  | 0.812 ± 0.66 |
| CATTTC | 2.59 ± 0.64 | 2.31 ± 0.88 | 4.06 ± 1.9 |
| GTCTAC | 4.47 ± 0.65 | 6.86 ± 2.4 | 10.1 ± 4.8 |
| TCCATT | 4.11 ± 1.2 | 4.85 ± 1.2 | 7.33 ± 3.2 |
| CTCGTC | 2.68 ± 0.76 | 3.41 ± 0.98 | 5.19 ± 2 |
| TATTGG | 0.568 ± 0.24 |  | 1.46 ± 0.98 |
| GAAGAT | 1.93 ± 1.7 | 1.36 ± 0.085 | 1.34 ± 0.35 |
| TTCATC | 4.42 ± 1.8 | 5.94 ± 0.79 | 8.86 ± 3.8 |
| CAGCTA | 1.51 ± 0.56 | 1.21 ± 0.27 | 1.85 ± 0.51 |
| GGTTAC | 0.591 ± 0.54 | 1.09 ± 0.22 | 2.13 ± 0.98 |
| GTCCAT | 4.26 ± 0.8 | 6.41 ± 1.5 | 9.1 ± 4.4 |
| ACACCT | 2.6 ± 1.3 | 1.66 ± 0.33 | 2.53 ± 1.6 |
| TTTCTC | 2.12 ± 0.99 | 2.29 ± 0.41 | 2.91 ± 0.93 |
| GCATGA | 1.91 ± 0.28 | 1.07 ± 0.63 | 2.21 ± 0.69 |
| ACCGAG | 2.58 ± 2.5 | 0.833 ± 0.22 | 2.44 ± 0.21 |
| TGTTCC | 2.41 ± 1.7 | 3.08 ± 0.79 | 3.89 ± 1.1 |
| TACGCG | 1.87 ± 1.1 | 1.66 ± 0.44 | 3.13 ± 0.89 |
| ACCATT | 2.5 ± 1.4 | 2.84 ± 0.28 | 4.27 ± 1.3 |
| GGCGGC |  |  | 0.914 ± 0.47 |
| CACCAG | 2.64 ± 2.5 | 1.93 ± 0.07 | 3.58 ± 1.1 |
| GATTAC | 2.65 ± 0.6 | 4.2 ± 0.47 | 6.1 ± 2.1 |
| GGCTAA | 2.12 ± 0.85 | 2.32 ± 0.78 | 3.19 ± 0.8 |
| ACGCGA | 2.19 ± 0.79 | 1.29 ± 0.1 | 2.07 ± 0.28 |
| CGTTTA | 2.35 ± 0.28 | 3.11 ± 0.48 | 4.14 ± 1.4 |

| Sequence | relative kcat/Km [1] | relative kcat/Km [2] | relative kcat/Km [3] |
| --- | --- | --- | --- |
| ATGTCA | 1.69 ± 0.74 | 1.97 ± 0.16 | 2.71 ± 1 |
| CCATAG |  | 0.327 ± 0.075 | 1.95 ± 0.2 |
| AGTCGA | 2.68 ± 0.35 | 3.65 ± 1.2 | 5.59 ± 2 |
| ACCCGT | 1.55 ± 1.5 | 1.9 ± 1.9 | 1.96 ± 1.4 |
| GTATTT | 3.06 ± 2 | 3.71 ± 0.4 | 5.37 ± 1.9 |
| AGTCTT | 3.48 ± 0.67 | 3.72 ± 0.46 | 5 ± 2.2 |
| ATTTTT | 2.48 ± 0.92 | 2.63 ± 0.22 | 3.89 ± 1.3 |
| CGCGAA | 2.89 ± 0.49 | 3.39 ± 1.2 | 4.94 ± 1.5 |
| AATTTA | 1.65 ± 0.69 | 1.63 ± 0.14 | 2.33 ± 0.76 |
| AACGAC | 3.67 ± 0.53 | 4.57 ± 1.6 | 5.98 ± 2.1 |
| CCCTCC | 3.55 ± 1.1 | 3.38 ± 0.94 | 4.21 ± 1.1 |
| TACAAA | 3.89 ± 1.8 | 5.2 ± 0.41 | 7.71 ± 3 |
| TTAGAA | 2.72 ± 1.5 | 2.61 ± 0.03 | 3.57 ± 1.4 |
| ATCTGG | 0.825 ± 0.53 |  | 1.46 ± 0.34 |
| CGCCGC | 2.62 ± 0.84 | 3.479 ± 0.016 | 4.99 ± 2 |
| AGTTAG | 2.06 ± 1.1 | 2.34 ± 0.29 | 4.77 ± 1.3 |
| ATCCAT | 3.89 ± 0.97 | 4.72 ± 1.4 | 7.14 ± 3.2 |
| TCCTGT |  |  | 2.18 ± 1.6 |
| CTACTT | 2.09 ± 0.14 | 2.2 ± 0.49 | 2.49 ± 0.63 |
| GGCCAC | 0.682 ± 0.091 | 1.39 ± 0.35 | 2.65 ± 0.59 |
| GGTAGG |  |  | 1.74 ± 0.56 |
| GACATC | 3.66 ± 0.77 | 3.95 ± 1.1 | 5.9 ± 2.2 |
| GGTTGG |  |  | 1.05 ± 0.77 |
| TACGAG |  | 1.58 ± 0.12 | 3.95 ± 1.1 |
| GGCGAT | 1.24 ± 0.38 | 1.52 ± 0.5 | 2.32 ± 0.83 |

| Sequence | relative kcat/Km [1] | relative kcat/Km [2] | relative kcat/Km [3] |
| --- | --- | --- | --- |
| CTCTCC | 3.04 ± 0.91 | 4.91 ± 0.6 | 6.17 ± 2.2 |
| TAATCT | 1.87 ± 1.1 | 3.08 ± 0.23 | 4.22 ± 1.6 |
| TTCCAT | 4.71 ± 0.96 | 7.43 ± 1.3 | 10.3 ± 4.6 |
| GCTCGG | 0.809 ± 0.37 | 0.268 ± 0.21 | 0.748 ± 0.15 |
| CCTCAC | 2.54 ± 0.75 | 3.07 ± 0.55 | 4.22 ± 1.2 |
| CTTTAC | 4.38 ± 1.7 | 4.59 ± 1.3 | 6.2 ± 1.9 |
| TCCTGG | 0.344 ± 0.27 | 0.715 ± 0.34 | 1.15 ± 1.1 |
| ATCGCA | 3.36 ± 1 | 4.58 ± 0.2 | 6.35 ± 2.8 |
| CGGACG | 1.05 ± 1.1 |  | 0.906 ± 0.41 |
| AGTCAA | 2.58 ± 0.11 | 4 ± 1.2 | 6.05 ± 2.9 |
| TCACGC | 2.24 ± 0.65 | 3 ± 0.93 | 4.05 ± 1.5 |
| AGTTAC | 3.18 ± 1.6 | 5.31 ± 0.22 | 7.26 ± 2.7 |
| GTCACC | 3.43 ± 0.98 | 4.83 ± 0.44 | 6.98 ± 2.7 |
| CCCGAG | 1.48 ± 0.82 | 0.888 ± 0.25 | 3.16 ± 0.072 |
| ATCCCG | 1.67 ± 1.4 | 0.83 ± 0.4 | 1.86 ± 0.023 |
| CTAAAA | 2.15 ± 0.51 | 2.43 ± 0.18 | 2.89 ± 0.88 |
| TAACCG |  |  | 0.9 ± 0.51 |
| GGCAAT | 1.76 ± 0.086 | 1.558 ± 0.015 | 3.04 ± 1.2 |
| AAGCAC | 2.14 ± 1.2 | 1.53 ± 0.4 | 3.12 ± 1.2 |
| TTATCT | 2.77 ± 0.45 | 3.58 ± 0.95 | 5.02 ± 2.2 |
| GGACGG |  |  | 0.782 ± 0.17 |
| GTATAC | 3.66 ± 2.2 | 4.72 ± 0.97 | 6.65 ± 2.7 |
| TCCAGC | 4.58 ± 2.5 | 4.83 ± 0.15 | 6.09 ± 2 |
| GGTAAG | 1.39 ± 1.3 | 0.931 ± 0.053 | 2.32 ± 1.1 |
